# Columns and labels:
# Assay in all cases: DAPPL (digital affinity profiling via proximity ligation, sequencing); 10 mM Tris-HCl pH 7.5, 50 mM NaCl, 1 mM DTT, 4% glycerol, room temperature, 30 min; GST-TFs on glutathione beads, 16-mer random dsDNA library, 0.1% formaldehyde crosslink after washing; high values mean tight binding
# FLI1 = biological target: T1, FLI1 (Homo sapiens, UniProt Q01543 1-452); details: protein: recombinant; tags: N-terminal GST; dsDNA, one strand shown
# T1 sequence: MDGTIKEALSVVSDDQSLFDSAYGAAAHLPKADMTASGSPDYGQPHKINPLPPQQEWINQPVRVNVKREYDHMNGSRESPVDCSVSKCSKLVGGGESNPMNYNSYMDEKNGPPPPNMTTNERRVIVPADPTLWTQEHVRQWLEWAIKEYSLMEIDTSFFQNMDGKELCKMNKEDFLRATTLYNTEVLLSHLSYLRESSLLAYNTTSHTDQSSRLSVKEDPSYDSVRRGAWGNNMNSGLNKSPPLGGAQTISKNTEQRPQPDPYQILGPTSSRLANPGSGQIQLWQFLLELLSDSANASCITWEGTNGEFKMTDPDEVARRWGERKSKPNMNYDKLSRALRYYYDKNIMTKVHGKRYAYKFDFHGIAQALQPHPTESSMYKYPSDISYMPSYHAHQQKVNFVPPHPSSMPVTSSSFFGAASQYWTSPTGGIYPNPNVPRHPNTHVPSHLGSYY
# How it was run: (§1)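 GST fusions of human transcription factors were expressed in yeast and captured with glutathione beads. Once given DNA barcodes and pooled alongside a tag-only sample, they were incubated for 30 min at room temperature with 200 nmole of a random double-stranded 16-mer DNA library in Tris/NaCl/DTT/glycerol buffer, then washed, crosslinked (0.1% formaldehyde), proximity-ligated, PCR-amplified and sequenced on an Illumina NextSeq500. The binding signal of each hexamer is its read frequency for a factor divided by its frequency for the tag-only sample.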
# ELK1 = biological target: T2, ELK1 (Homo sapiens, UniProt P19419 1-428); details: protein: recombinant; tags: N-terminal GST; dsDNA, one strand shown
# T2 sequence: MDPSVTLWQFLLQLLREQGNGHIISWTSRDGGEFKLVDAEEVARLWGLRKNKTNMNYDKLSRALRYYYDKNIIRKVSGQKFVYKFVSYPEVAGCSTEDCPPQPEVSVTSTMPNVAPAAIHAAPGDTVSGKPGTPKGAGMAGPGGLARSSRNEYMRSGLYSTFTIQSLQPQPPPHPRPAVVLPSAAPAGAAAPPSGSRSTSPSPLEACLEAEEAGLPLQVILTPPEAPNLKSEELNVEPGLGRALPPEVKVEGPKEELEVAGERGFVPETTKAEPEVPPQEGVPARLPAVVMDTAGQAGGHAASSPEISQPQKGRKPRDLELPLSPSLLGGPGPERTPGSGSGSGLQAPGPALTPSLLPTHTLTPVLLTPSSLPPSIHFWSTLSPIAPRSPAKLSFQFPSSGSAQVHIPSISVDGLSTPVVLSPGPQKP
# How it was run: as §1
# GABPA = biological target: T3, GABPA (Homo sapiens, UniProt Q06546 1-454); details: protein: recombinant; tags: N-terminal GST; dsDNA, one strand shown
# T3 sequence: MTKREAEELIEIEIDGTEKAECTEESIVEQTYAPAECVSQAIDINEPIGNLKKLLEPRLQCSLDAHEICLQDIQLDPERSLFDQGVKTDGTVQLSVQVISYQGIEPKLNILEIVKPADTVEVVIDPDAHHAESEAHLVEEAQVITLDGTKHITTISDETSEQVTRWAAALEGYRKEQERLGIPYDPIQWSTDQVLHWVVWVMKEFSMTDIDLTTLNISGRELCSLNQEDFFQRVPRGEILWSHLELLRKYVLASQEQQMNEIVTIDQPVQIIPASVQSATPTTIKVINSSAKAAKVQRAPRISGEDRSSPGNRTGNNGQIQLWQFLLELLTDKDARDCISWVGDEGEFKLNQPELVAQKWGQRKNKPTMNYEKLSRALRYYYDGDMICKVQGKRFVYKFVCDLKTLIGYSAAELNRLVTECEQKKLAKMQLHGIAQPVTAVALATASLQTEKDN
# How it was run: as §1
# ERG = biological target: T4, ERG (Homo sapiens, UniProt P11308 1-479); details: protein: recombinant; tags: N-terminal GST; dsDNA, one strand shown
# T4 sequence: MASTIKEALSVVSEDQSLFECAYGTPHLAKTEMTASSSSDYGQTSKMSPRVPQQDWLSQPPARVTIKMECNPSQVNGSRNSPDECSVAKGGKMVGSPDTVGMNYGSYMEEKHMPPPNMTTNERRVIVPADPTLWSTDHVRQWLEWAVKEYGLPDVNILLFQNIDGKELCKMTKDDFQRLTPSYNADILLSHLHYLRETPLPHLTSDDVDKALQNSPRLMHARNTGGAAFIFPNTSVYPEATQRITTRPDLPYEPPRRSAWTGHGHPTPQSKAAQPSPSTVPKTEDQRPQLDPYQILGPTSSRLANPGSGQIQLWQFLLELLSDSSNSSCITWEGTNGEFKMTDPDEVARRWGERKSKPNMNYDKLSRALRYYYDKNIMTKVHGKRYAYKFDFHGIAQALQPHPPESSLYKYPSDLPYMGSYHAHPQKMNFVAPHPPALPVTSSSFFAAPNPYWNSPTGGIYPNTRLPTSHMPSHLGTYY
# How it was run: as §1
# ELF1 = ELF1 (Homo sapiens, UniProt P32519 1-619); details: protein: recombinant; tags: N-terminal GST; dsDNA, one strand shown
# How it was run: as §1
# EHF = biological target: T5, EHF (Homo sapiens, UniProt Q9NZC4 1-300); details: protein: recombinant; tags: N-terminal GST; dsDNA, one strand shown
# T5 sequence: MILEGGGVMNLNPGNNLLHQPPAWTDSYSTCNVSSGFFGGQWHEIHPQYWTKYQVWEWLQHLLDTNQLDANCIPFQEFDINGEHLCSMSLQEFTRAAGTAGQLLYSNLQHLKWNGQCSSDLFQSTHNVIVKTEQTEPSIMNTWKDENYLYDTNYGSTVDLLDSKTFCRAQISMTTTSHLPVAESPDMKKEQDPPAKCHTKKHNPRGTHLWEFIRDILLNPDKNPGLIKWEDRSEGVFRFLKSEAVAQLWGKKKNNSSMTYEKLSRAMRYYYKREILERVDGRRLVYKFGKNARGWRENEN
# How it was run: as §1
# SPI1 = SPI1 (Homo sapiens, UniProt P17947 1-270); details: protein: recombinant; tags: N-terminal GST; dsDNA, one strand shown
# How it was run: as §1
# SPIB = SPIB (Homo sapiens, UniProt Q01892 1-262); details: protein: recombinant; tags: N-terminal GST; dsDNA, one strand shown
# How it was run: as §1
# ELK3 = biological target: T6, ELK3 (Homo sapiens, UniProt P41970 1-407); details: protein: recombinant; tags: N-terminal GST; dsDNA, one strand shown
# T6 sequence: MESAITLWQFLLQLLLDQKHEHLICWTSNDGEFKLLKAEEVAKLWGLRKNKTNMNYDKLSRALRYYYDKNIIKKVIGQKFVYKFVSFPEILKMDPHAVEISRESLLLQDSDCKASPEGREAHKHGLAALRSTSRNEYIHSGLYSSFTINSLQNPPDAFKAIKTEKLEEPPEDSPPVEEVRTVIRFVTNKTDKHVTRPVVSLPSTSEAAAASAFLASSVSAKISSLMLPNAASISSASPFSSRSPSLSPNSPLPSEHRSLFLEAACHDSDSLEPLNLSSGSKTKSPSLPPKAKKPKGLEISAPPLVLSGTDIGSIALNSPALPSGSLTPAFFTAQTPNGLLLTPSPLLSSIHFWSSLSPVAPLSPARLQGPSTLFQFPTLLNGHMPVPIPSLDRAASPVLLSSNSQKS
# How it was run: as §1
# FEV = biological target: T7, FEV (Homo sapiens, UniProt Q99581 1-238); details: protein: recombinant; tags: N-terminal GST; dsDNA, one strand shown
# T7 sequence: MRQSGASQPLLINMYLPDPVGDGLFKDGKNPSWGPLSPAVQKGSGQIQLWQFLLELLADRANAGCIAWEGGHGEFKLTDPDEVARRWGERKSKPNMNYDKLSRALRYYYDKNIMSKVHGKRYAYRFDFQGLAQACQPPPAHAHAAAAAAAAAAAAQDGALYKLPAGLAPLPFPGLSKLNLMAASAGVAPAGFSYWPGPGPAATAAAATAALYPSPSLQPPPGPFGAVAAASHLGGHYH
# How it was run: as §1
# ETV5 = ETV5 (Homo sapiens, UniProt P41161 1-510); details: protein: recombinant; tags: N-terminal GST; dsDNA, one strand shown
# How it was run: as §1
# HSF1 = HSF1 (Homo sapiens, UniProt Q00613 1-529); details: protein: recombinant; tags: N-terminal GST; chain copies: 3; dsDNA, one strand shown
# How it was run: as §1
# SPIC = biological target: T8, SPIC (Homo sapiens, UniProt Q8N5J4 1-248); details: protein: recombinant; tags: N-terminal GST; dsDNA, one strand shown
# T8 sequence: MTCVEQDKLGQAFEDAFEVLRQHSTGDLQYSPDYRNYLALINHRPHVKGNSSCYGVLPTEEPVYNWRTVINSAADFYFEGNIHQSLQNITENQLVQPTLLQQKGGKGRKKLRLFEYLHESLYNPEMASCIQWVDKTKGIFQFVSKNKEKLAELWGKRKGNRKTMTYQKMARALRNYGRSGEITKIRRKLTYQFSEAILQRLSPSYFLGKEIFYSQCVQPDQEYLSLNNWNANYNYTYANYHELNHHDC
# How it was run: as §1
# ELF4 = ELF4 (Homo sapiens, UniProt Q99607 1-663); details: protein: recombinant; tags: N-terminal GST; dsDNA, one strand shown
# How it was run: as §1
# ELK4 = biological target: T9, ELK4 (Homo sapiens, UniProt P28324-2 1-405); details: protein: recombinant; tags: N-terminal GST; dsDNA, one strand shown
# T9 sequence: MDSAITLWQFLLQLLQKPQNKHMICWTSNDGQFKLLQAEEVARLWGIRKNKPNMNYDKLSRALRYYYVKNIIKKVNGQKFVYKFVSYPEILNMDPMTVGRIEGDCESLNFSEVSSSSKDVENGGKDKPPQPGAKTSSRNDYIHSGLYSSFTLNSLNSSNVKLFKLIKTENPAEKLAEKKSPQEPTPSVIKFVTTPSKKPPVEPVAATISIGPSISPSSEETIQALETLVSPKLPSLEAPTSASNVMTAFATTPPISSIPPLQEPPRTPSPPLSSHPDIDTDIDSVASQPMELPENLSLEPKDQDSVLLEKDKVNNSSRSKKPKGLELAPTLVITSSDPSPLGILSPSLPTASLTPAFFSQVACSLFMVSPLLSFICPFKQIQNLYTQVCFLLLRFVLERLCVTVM
# How it was run: as §1
# ETV2 = biological target: T10, ETV2 (Homo sapiens, UniProt O00321 1-342); details: protein: recombinant; tags: N-terminal GST; dsDNA, one strand shown
# T10 sequence: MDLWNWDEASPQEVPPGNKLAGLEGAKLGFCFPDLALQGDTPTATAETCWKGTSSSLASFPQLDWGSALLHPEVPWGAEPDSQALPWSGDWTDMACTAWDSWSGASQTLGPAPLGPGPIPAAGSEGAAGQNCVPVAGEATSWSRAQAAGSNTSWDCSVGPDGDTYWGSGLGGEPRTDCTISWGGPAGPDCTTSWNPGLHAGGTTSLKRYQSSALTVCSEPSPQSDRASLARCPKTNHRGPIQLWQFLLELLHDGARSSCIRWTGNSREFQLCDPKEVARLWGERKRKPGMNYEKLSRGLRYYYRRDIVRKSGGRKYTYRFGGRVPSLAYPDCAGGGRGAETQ
# How it was run: as §1
# ELF3 = biological target: T11, ELF3 (Homo sapiens, UniProt P78545 1-371); details: protein: recombinant; tags: N-terminal GST; dsDNA, one strand shown
# T11 sequence: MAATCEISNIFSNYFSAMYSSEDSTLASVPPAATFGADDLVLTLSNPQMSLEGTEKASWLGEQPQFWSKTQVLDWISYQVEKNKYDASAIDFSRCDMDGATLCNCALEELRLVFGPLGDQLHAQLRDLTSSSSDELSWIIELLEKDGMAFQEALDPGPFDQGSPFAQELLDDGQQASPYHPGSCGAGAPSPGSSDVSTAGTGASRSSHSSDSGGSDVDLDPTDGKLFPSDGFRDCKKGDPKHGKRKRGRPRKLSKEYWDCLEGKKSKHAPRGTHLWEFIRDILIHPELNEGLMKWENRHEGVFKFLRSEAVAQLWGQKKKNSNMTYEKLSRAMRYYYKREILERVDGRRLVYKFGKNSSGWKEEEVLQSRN
# How it was run: as §1
# CRX = CRX (Homo sapiens, UniProt O43186 1-299); details: protein: recombinant; tags: N-terminal GST; dsDNA, one strand shown
# How it was run: as §1
# ETV1 = ETV1 (Homo sapiens, UniProt P50549 1-477); details: protein: recombinant; tags: N-terminal GST; dsDNA, one strand shown
# How it was run: as §1
# Sequence of ELF1 (P32519 whole entry): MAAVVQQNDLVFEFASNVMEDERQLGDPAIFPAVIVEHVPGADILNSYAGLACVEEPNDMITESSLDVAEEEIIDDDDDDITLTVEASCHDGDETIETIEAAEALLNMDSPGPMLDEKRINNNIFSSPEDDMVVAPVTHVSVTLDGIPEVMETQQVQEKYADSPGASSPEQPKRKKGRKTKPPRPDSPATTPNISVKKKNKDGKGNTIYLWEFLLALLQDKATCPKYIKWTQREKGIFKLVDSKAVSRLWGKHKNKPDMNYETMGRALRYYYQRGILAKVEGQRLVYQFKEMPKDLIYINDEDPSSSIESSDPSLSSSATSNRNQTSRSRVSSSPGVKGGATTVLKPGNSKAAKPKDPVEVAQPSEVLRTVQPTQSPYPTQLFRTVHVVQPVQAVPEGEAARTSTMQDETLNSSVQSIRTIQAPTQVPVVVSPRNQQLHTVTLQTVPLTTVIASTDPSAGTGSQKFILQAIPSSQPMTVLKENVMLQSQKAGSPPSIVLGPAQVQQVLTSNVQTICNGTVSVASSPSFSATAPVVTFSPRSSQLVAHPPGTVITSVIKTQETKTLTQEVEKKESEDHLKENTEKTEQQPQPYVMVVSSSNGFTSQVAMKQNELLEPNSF
# Sequence of CRX (O43186 whole entry): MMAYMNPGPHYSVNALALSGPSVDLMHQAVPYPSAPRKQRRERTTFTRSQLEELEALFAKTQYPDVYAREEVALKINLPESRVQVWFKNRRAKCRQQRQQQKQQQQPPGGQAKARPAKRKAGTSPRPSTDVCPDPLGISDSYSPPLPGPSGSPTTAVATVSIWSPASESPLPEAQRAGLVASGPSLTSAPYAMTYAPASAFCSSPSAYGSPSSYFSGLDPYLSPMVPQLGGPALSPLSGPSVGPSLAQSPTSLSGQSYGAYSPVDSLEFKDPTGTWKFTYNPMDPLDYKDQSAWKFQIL
# Sequence of ELF4 (Q99607 whole entry): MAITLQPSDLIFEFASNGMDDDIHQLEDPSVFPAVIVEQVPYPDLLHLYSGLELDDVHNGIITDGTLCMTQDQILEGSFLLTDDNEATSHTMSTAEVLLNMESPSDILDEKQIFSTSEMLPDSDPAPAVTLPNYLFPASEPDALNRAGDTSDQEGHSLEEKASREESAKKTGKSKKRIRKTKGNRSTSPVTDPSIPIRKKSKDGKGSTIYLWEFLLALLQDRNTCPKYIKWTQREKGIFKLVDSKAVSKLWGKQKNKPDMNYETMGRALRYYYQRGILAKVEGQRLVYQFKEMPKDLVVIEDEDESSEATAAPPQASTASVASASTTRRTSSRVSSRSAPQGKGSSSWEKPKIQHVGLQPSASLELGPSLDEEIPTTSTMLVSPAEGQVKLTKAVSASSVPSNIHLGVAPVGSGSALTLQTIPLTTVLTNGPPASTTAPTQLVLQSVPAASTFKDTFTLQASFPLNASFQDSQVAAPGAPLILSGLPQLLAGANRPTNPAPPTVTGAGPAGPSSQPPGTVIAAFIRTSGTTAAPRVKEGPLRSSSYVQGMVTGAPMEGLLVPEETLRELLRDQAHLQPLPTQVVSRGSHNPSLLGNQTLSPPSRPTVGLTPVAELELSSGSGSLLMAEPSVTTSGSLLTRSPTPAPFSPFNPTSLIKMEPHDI
# Sequence of HSF1 (Q00613 whole entry): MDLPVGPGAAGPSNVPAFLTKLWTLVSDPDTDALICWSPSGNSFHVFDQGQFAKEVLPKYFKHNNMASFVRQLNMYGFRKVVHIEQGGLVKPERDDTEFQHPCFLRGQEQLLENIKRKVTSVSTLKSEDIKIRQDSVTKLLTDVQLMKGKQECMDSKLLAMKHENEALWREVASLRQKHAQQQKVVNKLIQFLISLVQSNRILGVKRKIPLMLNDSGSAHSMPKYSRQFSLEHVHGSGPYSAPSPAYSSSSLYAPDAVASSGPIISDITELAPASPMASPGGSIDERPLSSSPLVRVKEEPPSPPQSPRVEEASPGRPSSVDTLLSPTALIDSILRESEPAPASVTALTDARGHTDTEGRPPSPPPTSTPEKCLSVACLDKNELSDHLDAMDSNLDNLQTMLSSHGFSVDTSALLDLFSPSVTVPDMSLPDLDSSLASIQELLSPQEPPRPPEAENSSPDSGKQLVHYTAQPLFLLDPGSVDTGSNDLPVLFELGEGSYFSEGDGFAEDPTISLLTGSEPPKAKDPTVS
# Sequence of ETV1 (P50549 whole entry): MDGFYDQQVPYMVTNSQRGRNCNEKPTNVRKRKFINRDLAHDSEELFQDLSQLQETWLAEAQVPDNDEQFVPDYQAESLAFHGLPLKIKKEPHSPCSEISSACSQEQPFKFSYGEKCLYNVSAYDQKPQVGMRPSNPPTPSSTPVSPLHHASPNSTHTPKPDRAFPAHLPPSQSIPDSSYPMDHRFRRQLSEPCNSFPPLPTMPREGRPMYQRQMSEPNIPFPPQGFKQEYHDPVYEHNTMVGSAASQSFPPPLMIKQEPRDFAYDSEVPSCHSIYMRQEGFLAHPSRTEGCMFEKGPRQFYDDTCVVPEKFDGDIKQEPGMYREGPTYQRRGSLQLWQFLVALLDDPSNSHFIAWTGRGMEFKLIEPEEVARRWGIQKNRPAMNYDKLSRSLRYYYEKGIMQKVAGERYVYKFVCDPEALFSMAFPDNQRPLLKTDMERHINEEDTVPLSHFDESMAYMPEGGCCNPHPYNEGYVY
# Sequence of SPIB (Q01892 whole entry): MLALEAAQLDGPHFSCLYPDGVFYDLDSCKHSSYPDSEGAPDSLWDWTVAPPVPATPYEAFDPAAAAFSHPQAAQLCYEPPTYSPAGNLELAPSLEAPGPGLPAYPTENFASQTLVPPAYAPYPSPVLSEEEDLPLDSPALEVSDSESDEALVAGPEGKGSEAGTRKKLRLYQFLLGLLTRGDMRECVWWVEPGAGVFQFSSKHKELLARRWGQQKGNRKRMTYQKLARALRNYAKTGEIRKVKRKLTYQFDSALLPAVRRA
# Sequence of ETV5 (P41161 whole entry): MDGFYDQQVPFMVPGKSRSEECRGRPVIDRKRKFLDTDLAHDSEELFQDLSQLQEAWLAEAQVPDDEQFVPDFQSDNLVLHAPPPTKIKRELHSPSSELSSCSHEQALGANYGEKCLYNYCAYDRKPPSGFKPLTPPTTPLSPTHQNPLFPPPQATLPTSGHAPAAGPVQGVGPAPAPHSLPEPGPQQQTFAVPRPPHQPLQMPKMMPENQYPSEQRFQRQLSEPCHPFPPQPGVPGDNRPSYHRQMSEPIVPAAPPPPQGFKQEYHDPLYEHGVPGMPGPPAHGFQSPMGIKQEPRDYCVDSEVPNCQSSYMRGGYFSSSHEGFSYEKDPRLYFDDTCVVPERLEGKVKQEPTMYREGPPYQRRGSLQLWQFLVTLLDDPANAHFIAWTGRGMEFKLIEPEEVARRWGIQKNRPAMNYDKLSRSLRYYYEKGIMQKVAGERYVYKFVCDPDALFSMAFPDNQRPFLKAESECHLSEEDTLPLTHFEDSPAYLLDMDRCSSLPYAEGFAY
sequence,measurement,setting,value
TATAGG,binding signal,FLI1,"1.14 fold enrichment (6-mer frequency, TF over GST control)"
same,binding signal,ELK1,"1.06 fold enrichment (6-mer frequency, TF over GST control)"
same,binding signal,GABPA,"1.19 fold enrichment (6-mer frequency, TF over GST control)"
same,binding signal,ERG,"1.18 fold enrichment (6-mer frequency, TF over GST control)"
same,binding signal,ELF1,"1.15 fold enrichment (6-mer frequency, TF over GST control)"
same,binding signal,EHF,"1.28 fold enrichment (6-mer frequency, TF over GST control)"
same,binding signal,SPI1,"1.23 fold enrichment (6-mer frequency, TF over GST control)"
same,binding signal,SPIB,"1.27 fold enrichment (6-mer frequency, TF over GST control)"
same,binding signal,ELK3,"1.08 fold enrichment (6-mer frequency, TF over GST control)"
same,binding signal,FEV,"1.15 fold enrichment (6-mer frequency, TF over GST control)"
same,binding signal,ETV5,"1.24 fold enrichment (6-mer frequency, TF over GST control)"
same,binding signal,HSF1,"1.2 fold enrichment (6-mer frequency, TF over GST control)"
same,binding signal,SPIC,"1.34 fold enrichment (6-mer frequency, TF over GST control)"
same,binding signal,ELF4,"1.05 fold enrichment (6-mer frequency, TF over GST control)"
same,binding signal,ELK4,"1.14 fold enrichment (6-mer frequency, TF over GST control)"
same,binding signal,ETV2,"1.26 fold enrichment (6-mer frequency, TF over GST control)"
same,binding signal,ELF3,"1.19 fold enrichment (6-mer frequency, TF over GST control)"
same,binding signal,CRX,"1.42 fold enrichment (6-mer frequency, TF over GST control)"
same,binding signal,ETV1,"1.13 fold enrichment (6-mer frequency, TF over GST control)"
